TGFb inhibitor – blocks TGF-b signaling | actives 1.2% (n = 410,000) | AID 588855 | HepG2 CAGA-GFP TGF-b/SMAD3 reporter, GFP fluorescence, 18 h; TGF-beta stimulated, 500 pg/mL final | Potency, µM (top dose mostly 46.1 µM), for the others: at the top dose activity, negative = inhibition, most hits filed as inhibitors; further: on the % scale 0 is the no-effect control and ±100 the full control effect; nearly all actives have a fitted effect of over 65% in size
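TGF-beta reporter screen: HEPG2 CAGA-GFP, 1% FBS, 500 pg/mL TGF-beta final, 18 h; per-cell GFP summed per well; curves fitted and categorized by class.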
ATXN viability – viability counter-screen for ATXN expression inhibitors; S2 cells (HEK-293 line with an ATXN2-luciferase reporter) viability, CellTiter-Fluor protease fluorescence, 24 h; Potency, µM (titrated, usually from 56.7 µM), usual class: cytotoxic; actives 0.49% (n = 400,000); further: nearly all actives have a fitted effect of over 40% in size
ATXN2 expr inh – reduces ATXN2 reporter expression in HEK-293 cells; HEK-293 ATXN2-luciferase reporter, luminescence, 24 h; Potency, µM (doses to about 57 µM), for inactives: top-dose activity change, negative = inhibition, most hits filed as inhibitors; actives 0.72% (n = 360,000); further: on the % scale 0 is the no-effect control and ±100 the full control effect; nearly all actives have a fitted effect of over 55% in size
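ATXN2-luciferase reporter cells (luciferase flanked by upstream and downstream ATXN2 gene portions) were treated 24 h at 37 °C with compounds at up to 57 uM. SteadyGlo luminescence gave expression; GF-AFC fluorescence gave viability.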
HepG2 viability – HepG2 cytotoxicity, counter-screen for TGF-b inhibitors; HepG2 CAGA-GFP viability, ATP luminescence, 18 h; Potency, µM (series often up to 46.1 µM), for the others: at the top dose activity change, negative = cytotoxicity, usual class: cytotoxic; actives 0.76% (n = 410,000); AID 588856
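HepG2 CAGA-GFP cells (1000/well, DMEM with 1% FBS) received compound, then TGF-beta at 500 pg/mL final, and were incubated 18 hours at 37 degrees C. Viability was read by CellTiter-Glo luminescence. Media-only wells were set as complete cell-killing and DMSO as no toxicity.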
KB-V1 cytotox – kills drug-selected multidrug resistant KB-V1 cells; KB-V1 MDR cells viability, CellTiter-Glo, 72 h; actives 3.4% (n = 400,000); Potency, µM (titrated, usually from 46.1 µM), hits mostly cytotoxic; further: on the % scale 0 is the no-effect control and ±100 the full control effect; nearly all actives have a fitted effect of over 60% in size
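In this primary screen, KB-V1 cells overexpressing P-gp are incubated with library compounds (lowest to highest concentration) for 72 h at 37 degrees C before a luminescent ATP viability read.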
KB-3-1 cytotox – KB-3-1 parental cell cytotoxicity; KB-3-1 viability, CellTiter-Glo ATP luminescence, 72 h; Potency, µM (top dose mostly 46.1 µM), usual class: cytotoxic; actives 1.4% (n = 400,000); further: on the % scale 0 is the no-effect control and ±100 the full control effect; nearly all actives have a fitted effect of over 60% in size
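Parental KB-3-1 adenocarcinoma cells in phenol-red-free DMEM with 10% FBS were pin-treated with compounds at several concentrations, incubated 72 h at 37 °C, and viability read by CellTiter-Glo luminescence; concentration-effect curves were fitted after normalization.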
* = called active by the depositor; i = inactive; ? = inconclusive; / = no result given. An excerpt weighted towards active compounds, which were near 5.9% of everything screened. The call rests on the fitted dose curve; in most records, active means well fitted curve in the direction sought with a large enough effect; inconclusive means small, poorly fitted or top-dose-only effect, or another doubt; inactive means no such curve, though single readings can be large; an effect the other way counts as inactive or inconclusive. Potency means the concentration at half of the fitted maximal effect.

SMILES | TGFb inhibitor | ATXN viability | ATXN2 expr inh | HepG2 viability | KB-V1 cytotox | KB-3-1 cytotox
Cc1[nH]nc2ncc(C(=O)c3cc(F)ccc3O)cc12 | 19% | i | 2% | 20% | 8.2µM* | ?
CN(C)CCCN(C(=O)c1ccc(S(=O)(=O)N(C)Cc2ccccc2)cc1)c1nc2cc3c(cc2s1)OCO3 | ? | ? | ? | -101% | ? | i
COc1ccc(CCNC(=O)/C=C/c2ccc3ccccc3n2)cc1OC | ? | ? | -3% | -19% | 18µM* | ?
O=C(CSc1cn(CC(=O)N2CCCCC2)c2ccccc12)NCc1ccccc1 | 0% | / | / | -21% | / | /
COC(=O)[C@@H]1CCCN1Cc1ccc2c(c1)CN(Cc1ccc3c(c1)OCCO3)CCO2 | / | i | / | / | / | /
Brc1cccc(-c2nnc3sc(CN4CCC5(CC4)OCCO5)cn23)c1 | 7% | i | -8% | -8% | 21µM* | i
Cc1ccc(N2C(=O)c3n[nH]c(C)c3C2c2ccc(C(C)C)cc2)cc1 (centres undefined) | ? | ? | ? | -102% | i | ?
COc1cccc(NC(=O)C(Cc2ccccc2)N2Cc3ccccc3C2=O)c1 (centres undefined) | -24% | / | / | 0% | / | /
CC(=O)Nc1ccc(NC(=O)C2Cc3c(-c4ccc(Cl)cc4)ccnc3O2)cc1 (centres undefined) | 9% | i | -1% | -25% | i | i
COc1cc(-c2nnc(NC(=O)CCS(=O)(=O)c3ccc(F)cc3)o2)cc(OC)c1OC | ? | ? | 86% | 3% | i | i
CCOC(=O)c1c(-c2ccc(C)o2)csc1NC(=O)CN1CCCCC1 | ? | i | 8% | 8% | ? | i
Cc1ccc(-c2csc3nnc(SCC(=O)N4CCN(Cc5ccccc5)CC4)n23)cc1 | 2% | i | 9% | -24% | 6.5µM* | i
COc1ccc(CNC(=O)c2cn(Cc3ccc(S(=O)(=O)N(C)C)cc3)c(=O)s2)cc1 | -15% | i | -23% | -19% | 23µM* | ?
COc1ccc(C)cc1NC(=O)C(Sc1nnc2ccccn12)c1ccccc1 (centres undefined) | -17% | i | 8% | -2% | 3.3µM* | i
CCOc1ccc(NC(=O)CCc2c(C)nc3cc(-c4ccc(Cl)cc4)nn3c2C)cc1 | 8% | / | / | 0% | / | /
COc1ccc([N+](=O)[O-])cc1CN1CCN(c2ncc(Cc3ccccc3)cn2)CC1 | / | / | / | / | 7.3µM* | ?
CCOC(=O)CSc1nnc2n(-c3ccccc3)c(=O)c3c4c(sc3n12)CC(C(C)(C)C)CC4 (centres undefined) | ? | / | ? | 11µM* | i | i
Cc1oc(C(C)(C)C)cc1C(=O)Nc1ccc2c(c1)OCO2 | 2% | i | 14% | -63% | i | i
COc1ccc(-n2ncc(C(=O)NCc3ccc4c(c3)OCO4)c2C2CCN(C(=O)OC(C)(C)C)CC2)cc1 | ? | / | / | -14% | i | i
Cc1ccccc1OCc1ccc(-c2nc(C#N)c(NCc3cccnc3)o2)o1 | ? | ? | 32µM* | -36% | ? | ?
O=C(c1ccc(Cl)c(Cl)c1)N1CCC(=O)N([C@H](COCc2ccc(Cl)cc2)Cc2ccccc2)CC1 | / | ? | ? | / | 21µM* | ?
CCN(CC)c1ccc(/C=N/Nc2nc3ccccc3[nH]2)c(O)c1 | 16µM* | 5µM* | ? | -32% | i | ?
O=C(NNC(=O)c1ccc(NC(=O)c2ccccc2)cc1)c1ccc(F)cc1 | 5% | i | 3% | 0% | i | i
CCCNC(=O)CNC(=S)N(Cc1cc(OC)c(OC)c(OC)c1)C1CCCC1 | 6% | i | -5% | 13% | 16µM* | i
COc1cccc(CN2CCN(Cc3cc(OC)c(OC)cc3[N+](=O)[O-])CC2)c1 | 1% | i | -11% | -4% | 21µM* | i
COC(=O)c1sccc1-c1ccc(C(=O)Nc2cccnc2)o1 | 0% | i | 41% | -7% | 5.8µM* | i

From PubChem BioAssay
